Among the data in ChEMBL document CHEMBL3988442, “University of Dundee, Small-Polar-MMV Screening Library” (2021) are Percent Effect values, retold here.

Structures are written as SMILES. For some assays here: Measured potencies and affinities stand elsewhere.

Common to all, as to design: scale not given: direction of the effect not stated beside the values
Test [1] deals with Protein translocase subunit SecA (Escherichia coli (strain K12)) (UniProt P10408). Kind of test: Assay to Identify E. coli SecA ATPase Inhibitors. It is filed as functional. The conditions noted are these: 30 µM.
Protein translocase subunit SecA (Escherichia coli (strain K12)), sequence (P10408 whole entry): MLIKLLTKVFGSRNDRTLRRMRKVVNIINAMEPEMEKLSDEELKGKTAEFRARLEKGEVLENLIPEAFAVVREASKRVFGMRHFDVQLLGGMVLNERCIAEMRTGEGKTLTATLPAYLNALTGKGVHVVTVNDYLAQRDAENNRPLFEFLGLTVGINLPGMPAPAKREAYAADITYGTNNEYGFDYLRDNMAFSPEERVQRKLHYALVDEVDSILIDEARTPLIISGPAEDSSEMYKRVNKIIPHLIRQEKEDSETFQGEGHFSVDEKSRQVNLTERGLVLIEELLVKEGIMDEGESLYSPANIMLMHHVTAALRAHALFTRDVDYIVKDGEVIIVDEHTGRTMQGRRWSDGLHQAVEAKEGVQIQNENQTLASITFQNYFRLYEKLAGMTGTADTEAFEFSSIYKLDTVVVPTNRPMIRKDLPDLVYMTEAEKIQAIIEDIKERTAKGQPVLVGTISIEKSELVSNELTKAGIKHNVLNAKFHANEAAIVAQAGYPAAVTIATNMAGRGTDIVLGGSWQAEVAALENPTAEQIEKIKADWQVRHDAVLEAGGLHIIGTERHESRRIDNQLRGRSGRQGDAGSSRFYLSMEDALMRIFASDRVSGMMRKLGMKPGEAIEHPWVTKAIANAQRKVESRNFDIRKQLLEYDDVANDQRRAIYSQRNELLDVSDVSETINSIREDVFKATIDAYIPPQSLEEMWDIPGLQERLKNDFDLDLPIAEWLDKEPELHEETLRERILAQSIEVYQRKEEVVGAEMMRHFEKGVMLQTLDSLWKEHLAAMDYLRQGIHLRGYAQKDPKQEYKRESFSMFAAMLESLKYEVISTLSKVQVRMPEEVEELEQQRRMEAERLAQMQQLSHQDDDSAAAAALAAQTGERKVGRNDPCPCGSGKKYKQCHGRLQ
Test [2] deals with T1, Ubiquitin-activating enzyme e1, putative (Leishmania donovani (strain BPK282A1)) (UniProt E9BSI1).
T1 sequence (whole entry): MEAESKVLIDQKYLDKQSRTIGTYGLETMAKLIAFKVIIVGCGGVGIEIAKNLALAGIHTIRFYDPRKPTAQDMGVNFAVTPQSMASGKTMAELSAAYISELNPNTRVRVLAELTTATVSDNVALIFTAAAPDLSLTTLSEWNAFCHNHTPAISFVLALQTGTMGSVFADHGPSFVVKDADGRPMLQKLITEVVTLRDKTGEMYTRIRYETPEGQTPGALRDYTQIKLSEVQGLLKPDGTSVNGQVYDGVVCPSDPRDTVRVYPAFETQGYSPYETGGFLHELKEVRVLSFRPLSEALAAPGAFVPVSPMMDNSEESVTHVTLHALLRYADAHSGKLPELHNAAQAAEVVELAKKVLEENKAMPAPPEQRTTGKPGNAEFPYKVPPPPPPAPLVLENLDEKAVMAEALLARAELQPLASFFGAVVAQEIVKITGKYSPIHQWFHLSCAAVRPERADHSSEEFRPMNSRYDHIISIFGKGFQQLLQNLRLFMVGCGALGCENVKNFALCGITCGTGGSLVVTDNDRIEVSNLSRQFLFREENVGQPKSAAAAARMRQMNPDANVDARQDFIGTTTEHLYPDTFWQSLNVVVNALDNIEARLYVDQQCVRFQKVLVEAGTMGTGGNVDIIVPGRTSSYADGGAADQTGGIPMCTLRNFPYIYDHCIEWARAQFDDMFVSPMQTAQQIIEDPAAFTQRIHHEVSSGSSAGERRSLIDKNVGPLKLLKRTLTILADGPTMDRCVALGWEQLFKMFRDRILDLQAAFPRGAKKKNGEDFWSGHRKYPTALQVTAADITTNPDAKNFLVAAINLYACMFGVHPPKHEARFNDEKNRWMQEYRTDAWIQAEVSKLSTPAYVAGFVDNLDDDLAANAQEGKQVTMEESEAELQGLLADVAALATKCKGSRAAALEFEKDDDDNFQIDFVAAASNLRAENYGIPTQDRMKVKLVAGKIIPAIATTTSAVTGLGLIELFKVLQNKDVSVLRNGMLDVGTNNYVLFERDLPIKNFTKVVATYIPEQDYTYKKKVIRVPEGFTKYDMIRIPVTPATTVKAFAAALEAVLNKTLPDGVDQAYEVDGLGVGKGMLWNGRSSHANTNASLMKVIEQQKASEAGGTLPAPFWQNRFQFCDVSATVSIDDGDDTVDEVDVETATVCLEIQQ
The test is described as follows: Leishmania donovani Ubiquitin Activating Enzyme (LdE1). It is filed as functional. Conditions: 30 µM.

In test [3] the target is AMP-activated protein kinase, AMPK (Homo sapiens) (UniProt P54646+O43741+P54619+Q9UGJ0+Q9Y478+Q13131+Q9UGI9). The test is described as follows: AMP-dependent Kinase enzyme assay. An in vitro enzyme assay that detects ADP turnover that is directly proportional to AMPK activity. This uses naive AMPK that is activated during the assay with MK-8722. It is filed as functional. Conditions: 30 µM.

In test [4] the target is Sialic acid-binding Ig-like lectin 9 (Homo sapiens) (UniProt Q9Y336). Kind of test: Hs-Siglec9 ALPHAscreen SOP 20170721. Conditions: 10 µM. For orientation: Bead proximity is the source of the signal in Alpha formats.
Sialic acid-binding Ig-like lectin 9 (Homo sapiens), sequence (Q9Y336 whole entry): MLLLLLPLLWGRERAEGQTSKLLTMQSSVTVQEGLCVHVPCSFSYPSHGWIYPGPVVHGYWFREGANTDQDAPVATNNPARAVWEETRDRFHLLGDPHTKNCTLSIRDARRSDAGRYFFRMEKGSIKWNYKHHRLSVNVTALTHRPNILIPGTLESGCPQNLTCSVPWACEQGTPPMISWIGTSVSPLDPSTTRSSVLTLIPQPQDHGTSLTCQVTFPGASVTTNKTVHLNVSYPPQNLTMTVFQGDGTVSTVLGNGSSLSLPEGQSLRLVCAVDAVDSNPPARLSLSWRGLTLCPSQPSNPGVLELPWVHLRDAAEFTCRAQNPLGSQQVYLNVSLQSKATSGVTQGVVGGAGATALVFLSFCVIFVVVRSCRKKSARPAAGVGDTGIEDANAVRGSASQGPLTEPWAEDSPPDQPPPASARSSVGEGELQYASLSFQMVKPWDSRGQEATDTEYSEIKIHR
Test [5] has as its system Trypanosoma cruzi. The test is described as follows: Trypanosoma cruzi phosphomannomutase and mannose-1-phosphate guanylyltransferase assay. It is filed as functional. Conditions: 10 µM.
The target in test [6] is T2, Arginase-2, mitochondrial (Homo sapiens) (UniProt P78540).
T2 sequence (whole entry): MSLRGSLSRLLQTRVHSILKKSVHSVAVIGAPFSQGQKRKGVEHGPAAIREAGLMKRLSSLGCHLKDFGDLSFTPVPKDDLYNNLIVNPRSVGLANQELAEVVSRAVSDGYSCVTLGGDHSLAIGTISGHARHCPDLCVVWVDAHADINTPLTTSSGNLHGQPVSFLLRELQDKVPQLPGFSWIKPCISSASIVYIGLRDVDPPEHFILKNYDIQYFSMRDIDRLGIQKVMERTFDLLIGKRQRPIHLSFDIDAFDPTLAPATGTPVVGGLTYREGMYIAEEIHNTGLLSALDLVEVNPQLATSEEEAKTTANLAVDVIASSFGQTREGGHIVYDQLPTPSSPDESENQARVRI
The test is described as follows: in vitro enzyme assay to detect the production of urea directly proportional to the activity of Arginase II. Also: in the data most compounds retested in dose-response had high values. Format: functional. Conditions: 33.3 µM.

Test [7] addresses T3, Proteasome subunit beta (Trypanosoma cruzi) (UniProt O96673).
T3 sequence (whole entry): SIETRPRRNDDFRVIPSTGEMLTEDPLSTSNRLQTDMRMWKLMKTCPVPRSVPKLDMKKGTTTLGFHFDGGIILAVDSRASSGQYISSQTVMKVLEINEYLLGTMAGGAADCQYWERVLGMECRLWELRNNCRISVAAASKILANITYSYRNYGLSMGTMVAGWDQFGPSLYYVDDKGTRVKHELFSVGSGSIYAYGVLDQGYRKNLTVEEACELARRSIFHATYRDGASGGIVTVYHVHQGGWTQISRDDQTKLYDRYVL
The test is described as follows: Trypanosoma cruzi proteasome chymotrypsin-like activity (TcProtChymo) assay. Also: in the data most compounds retested in dose-response had high values. Format: functional. Conditions: 9.37 µM.

The species named for test [8] is Homo sapiens. The test is described as follows: To identify inhibition of the IFN signalling (Jak-Stat) pathway via expression of an eGFP reporter gene under the control of an IFN-stimulated response element (ISRE) containing MxA promoter. Conditions: 30 µM. Format: functional. For orientation: In a reporter assay the amount or activity of a reporter protein is the signal.

Test [9] addresses T4, Tyrosyl-tRNA synthetase, putative (Trypanosoma cruzi (strain CL Brener)) (UniProt Q4DSP6).
T4 sequence (whole entry): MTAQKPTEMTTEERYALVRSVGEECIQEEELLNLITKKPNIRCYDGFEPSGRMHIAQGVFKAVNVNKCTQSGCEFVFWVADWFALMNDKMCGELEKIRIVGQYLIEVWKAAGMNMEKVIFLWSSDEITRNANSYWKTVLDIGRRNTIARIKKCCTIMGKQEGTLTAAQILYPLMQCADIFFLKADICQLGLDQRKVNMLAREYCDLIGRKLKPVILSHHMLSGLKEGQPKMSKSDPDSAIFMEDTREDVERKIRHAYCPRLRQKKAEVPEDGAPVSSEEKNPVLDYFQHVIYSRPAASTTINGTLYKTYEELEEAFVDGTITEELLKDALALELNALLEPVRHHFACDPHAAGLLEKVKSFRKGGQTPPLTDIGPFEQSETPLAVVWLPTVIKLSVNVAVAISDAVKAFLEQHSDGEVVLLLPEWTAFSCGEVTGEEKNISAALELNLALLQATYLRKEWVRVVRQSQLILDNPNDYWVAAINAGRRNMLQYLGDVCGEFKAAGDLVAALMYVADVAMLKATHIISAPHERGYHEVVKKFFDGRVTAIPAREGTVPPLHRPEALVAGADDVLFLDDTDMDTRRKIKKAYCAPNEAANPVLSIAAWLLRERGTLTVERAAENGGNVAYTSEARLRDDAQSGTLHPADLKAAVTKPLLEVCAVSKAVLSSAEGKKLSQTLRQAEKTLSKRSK
The test is described as follows: Trypanosoma cruzi tyrosyl tRNA synthetase (TcYRS) _High Tyrosine SOP. Also: in the data most compounds retested in dose-response had high values. It is filed as functional. Conditions: 30 µM.

In test [10] the target is T4, Tyrosyl-tRNA synthetase, putative (Trypanosoma cruzi (strain CL Brener)). Kind of test: Trypanosoma cruzi tyrosyl tRNA synthetase (TcYRS) SOP. Format: functional. Conditions: 30 µM.
Test [11] addresses Chromo domain-containing protein 1 (Saccharomyces cerevisiae (strain ATCC 204508 / S288c) (Baker's yeast)) (UniProt P32657). The test is described as follows: ScCHD-1 Enzyme Inhibition Assay. Also: in the data most compounds retested in dose-response had high values. It is filed as functional. Conditions: 30 µM.

Chromo domain-containing protein 1 (Saccharomyces cerevisiae (strain ATCC 204508 / S288c) (Baker's yeast)), sequence (P32657 whole entry, the tested form may be a part): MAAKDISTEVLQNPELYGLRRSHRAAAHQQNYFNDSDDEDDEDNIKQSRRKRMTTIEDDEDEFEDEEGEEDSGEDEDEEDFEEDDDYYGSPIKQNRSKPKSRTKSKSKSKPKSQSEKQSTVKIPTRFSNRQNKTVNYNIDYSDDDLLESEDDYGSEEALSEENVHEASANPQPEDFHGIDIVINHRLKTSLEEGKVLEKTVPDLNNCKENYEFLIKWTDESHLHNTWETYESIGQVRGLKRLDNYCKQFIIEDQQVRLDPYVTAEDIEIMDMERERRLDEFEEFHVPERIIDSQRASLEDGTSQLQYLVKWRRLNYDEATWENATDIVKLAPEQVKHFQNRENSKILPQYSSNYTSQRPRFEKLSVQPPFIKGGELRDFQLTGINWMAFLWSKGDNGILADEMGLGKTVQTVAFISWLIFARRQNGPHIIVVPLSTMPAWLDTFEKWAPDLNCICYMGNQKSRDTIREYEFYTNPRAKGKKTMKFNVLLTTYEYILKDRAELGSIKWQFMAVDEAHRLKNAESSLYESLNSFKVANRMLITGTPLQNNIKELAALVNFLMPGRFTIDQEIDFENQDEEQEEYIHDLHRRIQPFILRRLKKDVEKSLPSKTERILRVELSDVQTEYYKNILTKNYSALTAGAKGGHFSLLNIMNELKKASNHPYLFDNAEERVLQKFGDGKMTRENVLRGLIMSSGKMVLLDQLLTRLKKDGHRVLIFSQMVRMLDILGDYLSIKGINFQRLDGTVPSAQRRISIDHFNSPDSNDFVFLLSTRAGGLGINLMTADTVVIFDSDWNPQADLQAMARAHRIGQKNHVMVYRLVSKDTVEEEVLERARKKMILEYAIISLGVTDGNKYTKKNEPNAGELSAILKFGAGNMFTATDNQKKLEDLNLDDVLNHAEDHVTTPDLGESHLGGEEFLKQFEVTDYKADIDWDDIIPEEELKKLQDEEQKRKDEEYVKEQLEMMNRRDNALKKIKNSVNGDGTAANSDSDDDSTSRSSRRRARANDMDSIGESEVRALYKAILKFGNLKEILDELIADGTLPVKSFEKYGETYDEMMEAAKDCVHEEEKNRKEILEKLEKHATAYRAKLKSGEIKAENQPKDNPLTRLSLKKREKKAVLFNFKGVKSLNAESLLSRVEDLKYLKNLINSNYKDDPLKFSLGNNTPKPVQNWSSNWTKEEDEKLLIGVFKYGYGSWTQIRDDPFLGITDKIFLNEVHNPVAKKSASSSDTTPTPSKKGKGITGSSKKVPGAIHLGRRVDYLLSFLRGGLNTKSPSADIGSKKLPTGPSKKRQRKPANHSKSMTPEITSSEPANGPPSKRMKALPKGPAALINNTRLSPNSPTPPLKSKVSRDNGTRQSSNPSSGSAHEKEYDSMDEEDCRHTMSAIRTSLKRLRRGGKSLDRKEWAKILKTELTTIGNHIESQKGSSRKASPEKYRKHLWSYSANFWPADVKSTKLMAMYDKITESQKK

For the molecule `Cc1nc(-c2ccsc2)ccc1C(=O)NCCC1CCCO1` (stereo not given), the Percent Effect in [1] is -8.67%; in test [2], 0%; in test [3], -8.2%; in [4], 10%; in test [5] it was 9.77%; in test [6], -1.92%. The Percent Effect in test [7] was 3.51%; in test [8], -2.44%; in test [9], 4.41%; in test [10] it was 9.76%; in test [11], -10.2%.

As for `Cc1cccc(-c2noc(CN3CC(n4cc(C)cn4)C3)n2)c1`, the Percent Effect in test [1] was -0.775%; in test [2], -13%; in [3] it was -3.33%; in test [4] it was 7.4%; in [5], 5.24%; in test [6] it was -2.85%. For the same molecule, the Percent Effect is 27.4% in test [7]; 26.4% in test [8]; 1.94% in [9]; 14.6% in test [10]; -5.58% in [11].

On to `CCN(Cc1ccc2c(c1)OCO2)C(=O)CCc1c(C)nc(C)[nH]c1=O`, for which the Percent Effect was -1.41% in [1]; 5.26% in test [2]; 1.51% in test [3]; 7.45% in [4]; -4.32% in [5]; 9.96% in [6]. In addition, the Percent Effect was 6.85% in test [7]; 21.9% in test [8]; 3.43% in test [9]; 9.76% in [10]; -1.69% in [11].

In the case of `COc1cccc(F)c1C(=O)N1C[C@@H](CN(C)CCO)[C@@H](CO)C1`, the Percent Effect in [1] was -8.11%; in test [2] it was 5.2%; in test [3], -2.26%; in [4], 3.34%; in test [5], -2.26%; in [6] it was -5.52%. Also, the Percent Effect was 2.16% in test [7]; -11% in test [8]; 2.15% in [9]; 8.64% in test [10]; -0.727% in test [11].

Regarding `COCCn1ccc(=O)c(OCC(=O)Nc2cccc(C(C)=O)c2)c1C`, the Percent Effect in test [1] was -2.27%; in test [2], 12%; in [3] it was 3.85%; in test [4] it was 5.25%; in [5], 0.982%; in test [6] it was -5.11%. The Percent Effect in test [7] was 13.5%; in [8] it was -24.6%; in test [9] it was 8.47%; in [10] it was 20.5%; in [11], -3.7%.

As to `O=C(c1cn(-c2cc(N3CCSCC3)ncn2)cn1)N1CCSCC1`, the Percent Effect in test [1] was -2.69%; in [2] it was 8.22%; in test [3], -3.54%; in test [4], -3.87%; in test [5], 6.27%; in [6] it was -1.82%. Moreover, the Percent Effect was 24% in test [7]; -3.38% in test [8]; 7.53% in test [9]; 15% in test [10]; -3.99% in [11].

Regarding `COCCN1C[C@@H]2CN(Cc3cccc(F)c3)CCC[C@]2(C(=O)O)C1`, the Percent Effect was -4.38% in test [1]; 0% in test [2]; 0.729% in [3]; -3.33% in test [4]; -4.24% in [5]; 1.94% in test [6]. Also, the Percent Effect in test [7] is 8.53%; in [8] it was 3.04%; in test [9] it was -2.12%; in test [10], -1.28%; in test [11], -7.5%.

In the case of `COCCCNC(=O)N1CCCC(c2nncn2C)C1` (stereo not given), the Percent Effect in [1] is -5.16%; in test [2], 2.63%; in test [3], -3.92%; in test [4], 8.87%; in [5], -3.46%; in [6], 0.36%. Besides, the Percent Effect in test [7] was 7.87%; in [8] it was 5.55%; in test [9], 0.493%; in test [10], -6.17%; in test [11] it was 2.53%.

Consider `O=C(c1cc(C2CC2)[nH]n1)N1CCN(Cc2ccsc2)CC1`, for which the Percent Effect in [1] was -5.68%; in test [2] it was 21.6%; in test [3], -3.2%; in [4], 10.8%; in test [5], 10.7%; in test [6], 1.66%. Also, the Percent Effect was 14% in test [7]; 9.93% in [8]; 7.92% in [9]; 23.2% in [10]; -1.29% in [11].

As to `Cn1cc(CNCCOc2ccc(F)c(F)c2)c(-c2cccnc2)n1`, the Percent Effect is -6.54% in [1]; 5.41% in [2]; -6.5% in [3]; 20.6% in [4]; 1.47% in test [5]; 0.744% in test [6]. For the same molecule, the Percent Effect was 5.41% in test [7]; 7.57% in test [8]; 4.3% in [9]; 8.64% in test [10]; -3.29% in [11].
